Data taken from PubChem BioAssay.
Values without a mark were called inactive. Active and inactive are the calls of the source. Rule as the data show it, unless noted: active = inhibition above about 30%; inactive = the rest.

The compounds below were run against Nuclear receptor coactivator 3 (Homo sapiens) (UniProt Q9Y6Q9) (assay: NCOA3 GAL4-fusion reporter inhibition – cell-based, luminescence, quadruplicate, confirmation (AID 588792;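 active = mean inhibition over 43.08%, the solvent-only control mean plus 3 SD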;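 also: 0% = DMSO treated cells and 100% = gossypol at 36 µM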)). Conditions: HEK293 GAL4-SRC3 luciferase reporter, at 3.6 µM, hits give high values.
Nuclear receptor coactivator 3 (Homo sapiens), sequence (Q9Y6Q9 whole entry, looked up, the tested form may be a part): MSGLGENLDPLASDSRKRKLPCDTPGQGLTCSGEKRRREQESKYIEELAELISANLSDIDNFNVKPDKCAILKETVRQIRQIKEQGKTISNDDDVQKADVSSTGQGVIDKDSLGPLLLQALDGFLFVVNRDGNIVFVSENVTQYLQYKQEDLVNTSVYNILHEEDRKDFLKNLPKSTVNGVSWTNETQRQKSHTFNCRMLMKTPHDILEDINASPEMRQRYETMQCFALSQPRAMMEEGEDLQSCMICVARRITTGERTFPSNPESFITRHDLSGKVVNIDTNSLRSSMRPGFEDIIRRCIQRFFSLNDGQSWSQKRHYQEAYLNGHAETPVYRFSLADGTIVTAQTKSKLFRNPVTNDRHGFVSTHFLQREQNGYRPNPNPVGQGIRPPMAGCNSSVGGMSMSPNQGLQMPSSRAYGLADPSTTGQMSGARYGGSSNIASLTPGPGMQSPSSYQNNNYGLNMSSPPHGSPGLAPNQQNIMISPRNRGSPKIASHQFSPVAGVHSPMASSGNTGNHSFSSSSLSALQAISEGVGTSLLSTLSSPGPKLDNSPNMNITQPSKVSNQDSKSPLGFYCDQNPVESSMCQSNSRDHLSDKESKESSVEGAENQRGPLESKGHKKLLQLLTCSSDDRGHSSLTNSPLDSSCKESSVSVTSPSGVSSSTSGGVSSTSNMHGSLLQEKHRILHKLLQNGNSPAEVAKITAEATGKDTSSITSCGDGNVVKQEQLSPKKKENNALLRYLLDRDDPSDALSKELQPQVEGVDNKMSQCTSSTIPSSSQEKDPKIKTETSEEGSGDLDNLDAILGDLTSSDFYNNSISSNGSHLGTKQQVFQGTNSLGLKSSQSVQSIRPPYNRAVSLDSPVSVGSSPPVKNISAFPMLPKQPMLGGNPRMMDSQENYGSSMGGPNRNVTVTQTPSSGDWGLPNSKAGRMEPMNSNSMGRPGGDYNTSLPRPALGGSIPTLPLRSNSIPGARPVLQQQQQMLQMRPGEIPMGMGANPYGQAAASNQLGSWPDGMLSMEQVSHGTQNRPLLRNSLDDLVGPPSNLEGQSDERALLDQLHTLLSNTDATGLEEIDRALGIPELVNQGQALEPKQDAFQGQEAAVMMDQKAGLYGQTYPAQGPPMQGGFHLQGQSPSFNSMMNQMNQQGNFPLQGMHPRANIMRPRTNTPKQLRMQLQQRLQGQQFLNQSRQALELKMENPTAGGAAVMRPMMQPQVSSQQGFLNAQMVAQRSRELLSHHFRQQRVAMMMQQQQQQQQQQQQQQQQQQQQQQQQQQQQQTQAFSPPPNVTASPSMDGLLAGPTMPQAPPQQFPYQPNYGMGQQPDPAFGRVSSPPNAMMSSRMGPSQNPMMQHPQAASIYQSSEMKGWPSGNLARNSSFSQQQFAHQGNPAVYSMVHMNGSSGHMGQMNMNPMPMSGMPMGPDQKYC

| Structure (SMILES) | inhibition |
| --- | --- |
| Cc1cccc(NC(=O)c2cnn(C)c2)c1C | -2.28% |
| O=C(CN1CC(c2ccccc2)CC1=O)N/N=C/c1cc(Br)ccc1O (stereo not drawn) | 15.1% |
| CCN(CC)CCOc1c(Br)ccc2c1sc1nc3n(c(=O)c12)CCC3 | -18.1% |
| CC/C(C)=N/Nc1cccc([N+](=O)[O-])c1 | 2.68% |
| O=C(Nc1ccn(Cc2ccccc2F)n1)c1ccc(COc2ccccc2Cl)cc1 | 10.9% |
| C/C(=N\NC(=O)COc1ccccc1-c1ccccc1)c1ccc(O)cc1O | 8.45% |
| COc1ccc(C(C(=O)NC2CCCCC2)N(C(=O)CCl)c2ccc(OC)cc2)cc1 (stereo not drawn) | 64.4% (active) |
| C/C(=N\NC(=S)Nc1cc(S(=O)(=O)N2CCOCC2)ccc1Cl)c1ccccc1F | 31.8% |
| Cc1ccccc1-n1nnnc1Sc1nnnn1-c1ccccc1 | 7% |
| CC(C)C(C)NC(=O)CSc1ccc(S(=O)(=O)N2CCOCC2)cn1 (stereo not drawn) | -6.95% |
| Cn1nc(CC(=O)Nc2ccc(N3CCN(C(=O)OC(C)(C)C)CC3)cc2)c2ccccc2c1=O | 17.6% |
| Cc1cccc(NC(=S)N(CCCN2CCOCC2)Cc2cn(C)c3ccccc23)c1 | -2.78% |
| CC(C)(CC(=O)O)CC(=O)Nc1ccc(Oc2ccc(C(C)(C)C)cc2)nc1 | 3.47% |
| CC1CCc2sc3ncnc(N4CCOCC4)c3c2C1 (stereo not drawn) | 32.5% |
| CCCC(=O)NC(NC(=S)Nc1ccc(N=Nc2ccccc2)cc1)C(Cl)(Cl)Cl (stereo not drawn) | 3.89% |
| Cc1ccc(S(=O)(=O)CCC(=O)N2CCN(c3ccc(Cl)cc3)CC2)cc1 | -1.83% |
| CC(C)C[C@H](NC(=O)c1[nH]cnc1C(=O)N[C@@H](Cc1ccccc1)C(=O)OC(C)(C)C)C(=O)OC(C)(C)C | 13.6% |
| CC(C(=O)c1ccc(-c2ccccc2)cc1)[n+]1ccccc1 (stereo not drawn) | 5.63% |
| Cc1cc(Br)cc(/C=N/NC(=O)c2ccc3c(c2)OCO3)c1O | 18.9% |
| Cc1cccn2c(CNCC3(c4ccccc4)CCCC3)c(C(=O)N3CCOCC3)nc12 | 7.17% |
| Nc1ccccc1SCC(=O)Nc1nc(-c2ccccc2)cs1 | 25% |
| CCOC(=O)C(=O)NNc1ccc(C)cc1 | -7.17% |
| O=C1N(c2cccc(Cl)c2)C(c2ccc(Cl)cc2)N2CCCN12 (stereo not drawn) | 3.22% |
| c1ccc(Oc2cccc(Oc3ccccc3)n2)cc1 | 5.37% |

Each compound was assayed on transactivating tegument protein VP16 (Human herpesvirus 1), Gal4-VP16 luciferase reporter (assay: repression of VP16-driven luciferase reporter – cell-based, luminescence, high throughput, counter-screen for SRC3 inhibitor project (AID 588794)). Conditions: mammalian cells, at 3.6 µM, hits give high values.

| Structure (SMILES) | inhibition |
| --- | --- |
| O=C(N/N=C/c1cc(Br)ccc1O)c1cccc(N2CCCC2=O)c1 | 30.7% (active) |
| COc1ccc(Oc2ccc(/C=C/C(=O)c3ccc(O)cc3)cc2[N+](=O)[O-])cc1 | -5.56% |
| CC(=NNC(=O)c1ccncc1)c1ccc2ccccc2c1O | 32.6% (active) |
| Cn1nc(CC(=O)Nc2ccc3c(c2)OCCO3)c2ccccc2c1=O | 34% (active) |
| Cc1cccc(Nc2nc(N)c([N+](=O)[O-])c(N3CC(C)CC(C)C3)n2)c1 (stereo not drawn) | 15.7% |
| COc1ccc(C(Cl)=C(C=O)c2ccc(OC)c(OC)c2)cc1OC | -10.7% |
| Cc1cc(C)c2nc(C(F)(F)F)c(C#N)c(N)c2c1 | 31.6% (active) |
| CN(C)S(=O)(=O)c1ccc(N2CCN(S(=O)(=O)c3ccc(F)cc3)CC2)c(Cl)c1 | 28.5% |
| NC(=S)Nc1cc(Cl)cc(Cl)c1 | 20.4% |
| COc1ccc(-n2c(-c3ccc(Br)cc3)c[n+]3c2SC(C)C3)cc1 (stereo not drawn) | 23.3% |
| c1ccc2c(c1)OCC(CNc1ncnc3sccc13)O2 (stereo not drawn) | 37.9% (active) |
| COc1cccc(/C=C/C(=O)OCC(=O)N2CCCC2)c1OC | -16% |
| CCc1ccc([C@@H]2CC(=O)[C@@H]3CN(S(=O)(=O)c4ccccc4C)[C@H](c4ccc(Cl)cc4)C[C@@H]3N2S(=O)(=O)c2ccc(C)cc2)cc1 | 4.71% |
| CCOC(=O)c1c(C)sc2c1N(C(=O)CCl)c1cc(Cl)ccc1S2 | 1.53% |
| N=c1c(C(=O)NCC2CCCO2)cc2c(=O)n3ccccc3nc2n1Cc1cccnc1 (stereo not drawn) | -5.19% |
| Cc1cccc(NC(=O)c2cnn(C)c2)c1C | -8.45% |
| O=C(CN1CC(c2ccccc2)CC1=O)N/N=C/c1cc(Br)ccc1O (stereo not drawn) | 10.9% |
| CCN(CC)CCOc1c(Br)ccc2c1sc1nc3n(c(=O)c12)CCC3 | 2.47% |
| CC/C(C)=N/Nc1cccc([N+](=O)[O-])c1 | 18% |
| O=C(Nc1ccn(Cc2ccccc2F)n1)c1ccc(COc2ccccc2Cl)cc1 | 22.1% |

| Structure (SMILES) | inhibition |
| --- | --- |
| C/C(=N\NC(=O)COc1ccccc1-c1ccccc1)c1ccc(O)cc1O | 10.5% |
| COc1ccc(C(C(=O)NC2CCCCC2)N(C(=O)CCl)c2ccc(OC)cc2)cc1 (stereo not drawn) | 27.2% |
| C/C(=N\NC(=S)Nc1cc(S(=O)(=O)N2CCOCC2)ccc1Cl)c1ccccc1F | 28.8% |
| Cc1ccccc1-n1nnnc1Sc1nnnn1-c1ccccc1 | 7.79% |
| CC(C)C(C)NC(=O)CSc1ccc(S(=O)(=O)N2CCOCC2)cn1 (stereo not drawn) | 8.39% |
| Cn1nc(CC(=O)Nc2ccc(N3CCN(C(=O)OC(C)(C)C)CC3)cc2)c2ccccc2c1=O | 42.2% (active) |
| Cc1cccc(NC(=S)N(CCCN2CCOCC2)Cc2cn(C)c3ccccc23)c1 | -2.77% |
| CC(C)(CC(=O)O)CC(=O)Nc1ccc(Oc2ccc(C(C)(C)C)cc2)nc1 | 0.08% |
| CC1CCc2sc3ncnc(N4CCOCC4)c3c2C1 (stereo not drawn) | 29.8% (active) |
| CCCC(=O)NC(NC(=S)Nc1ccc(N=Nc2ccccc2)cc1)C(Cl)(Cl)Cl (stereo not drawn) | 18.1% |
| Cc1ccc(S(=O)(=O)CCC(=O)N2CCN(c3ccc(Cl)cc3)CC2)cc1 | 2.47% |
| CC(C)C[C@H](NC(=O)c1[nH]cnc1C(=O)N[C@@H](Cc1ccccc1)C(=O)OC(C)(C)C)C(=O)OC(C)(C)C | 2.92% |
| CC(C(=O)c1ccc(-c2ccccc2)cc1)[n+]1ccccc1 (stereo not drawn) | 19.5% |
| Cc1cc(Br)cc(/C=N/NC(=O)c2ccc3c(c2)OCO3)c1O | 26.3% |
| Cc1cccn2c(CNCC3(c4ccccc4)CCCC3)c(C(=O)N3CCOCC3)nc12 | 6.26% |
| Nc1ccccc1SCC(=O)Nc1nc(-c2ccccc2)cs1 | 48.4% (active) |
| CCOC(=O)C(=O)NNc1ccc(C)cc1 | 4.76% |
| O=C1N(c2cccc(Cl)c2)C(c2ccc(Cl)cc2)N2CCCN12 (stereo not drawn) | -0.24% |
| c1ccc(Oc2cccc(Oc3ccccc3)n2)cc1 | 1.72% |
